From PubChem
This is a sample that favours compounds with a hit; in the whole collection about 1.2% have one here.
RGS4 inhibitor: Inhibitors of Regulator of G Protein Signaling (RGS) 4: qHTS; Potency, µM (series often up to 114 µM), usual class: inhibitors; Regulator of G-protein signaling 4 (Homo sapiens), P49798; Transcreener GDP fluorescence polarization, RGS4-accelerated GTP hydrolysis; AID 504845, 2011; 390,000 compounds, 0.039% hits; also: nearly all actives have a fitted effect of over 75% in size
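MLSMR compounds (23 nl, pin-transferred) preincubated 10 min at room temperature with a 500nM (2x) first reagent, then RGS4 at 900nM (2x) plus Transcreener GDP mix added; fluorescence polarization (620/688 nm) read before and after 90 min at 30 °C.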
PGK inhibitor: qHTS Assay to Find Inhibitors of Phosphoglycerate Kinase. 380,000 compounds, 0.043% hits. AID 602233, 2012. Potency, µM (doses to about 57.5 µM), actives largely listed as inhibitors. PGK/GAPDH coupled, Kinase-Glo luminescence, 60 min; also: nearly all actives have a fitted effect of over 60% in size
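Luminescent ATP detection (Kinase-Glo Plus) follows a 60-minute room-temperature incubation, with wells lacking PGK as controls. Buffer: 100 mM TEA (pH 7.6), 5 mM MgCl2, 0.01% Tween-20. Coupling enzyme GAPDH (100 nM final) supplies unstable 1,3-BPG in-well.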
KCNH2 3.1 inh: qHTS for Inhibitors of KCHN2 3.1: Mutant qHTS | U2OS KCNH2 3.1, thallium flux FluxOr; hits give low values | 340,000 compounds, 0.95% hits | Potassium voltage-gated channel subfamily H member 2, brain isoform KCNH2 3.1 (human) | activity change, % (tested at about 1.8 µM);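 active = maximum activity change below -70%; inconclusive = maximum activity change from -70% to -50%; inactive = maximum activity change above -50%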;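 also: thallium influx rate constant from kinetic fluorescence after stimulation buffer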
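We transduce U2OS cells with the mutant 3.1 virus, culture them overnight, load FluxOr with Red40 quencher for 45 min, then add stimulation buffer and read kinetically for 2 min to derive a normalized rate constant.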
hERG WT inh: qHTS for Inhibitors of KCHN2 3.1: Wildtype qHTS; Voltage-gated inwardly rectifying potassium channel KCNH2 (Homo sapiens), Q12809; U2OS, BacMam KCNH2, thallium flux FluxOr; hits give low values; activity change, % at 1.84 µM; 340,000 compounds, 0.37% hits; AID 720551, 2013;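 active = maximum activity change below -70%; inconclusive = maximum activity change between -70% and -50%; inactive = maximum activity change above -50%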
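U2OS cells were transduced with wild-type KCNH2 virus (2.03 x 10^8 / mL) for 4 h at room temperature, then cultured overnight at 37 C. Thallium flux was read with FluxOr dye. Rate constants were normalized to DMSO controls.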
Pin1 inhibitor: qHTS Assay to Find Inhibitors of Pin1 | AID 504891, 2011 | 390,000 compounds, 0.009% hits | Peptidyl-prolyl cis-trans isomerase NIMA-interacting 1 (Homo sapiens), Q13526 | Pin1 FP peptide displacement, HiFluor488, 10 min | Potency, µM (titrated, usually from 115 µM), usual class: inhibitors; active = well fitted inhibition curve with a large enough effect in the polarisation, with a control signal flat, not every such curve was filed as active; inconclusive = small, poorly fitted or top-dose-only effect, or effect the other way, or a change in a side signal; inactive = no such curve, though single readings can be large or run the other way; the % refers to the polarisation
GCN5L2 inh: qHTS Assay for Inhibitors of GCN5L2. GCN5L2 HAT assay, ThioGlo1 CoA-SH fluorescence. Potency, µM (series often up to 58.9 µM), hits mostly inhibitors. 390,000 compounds, 0.21% hits
Target sequence (Q92830 whole entry, looked up): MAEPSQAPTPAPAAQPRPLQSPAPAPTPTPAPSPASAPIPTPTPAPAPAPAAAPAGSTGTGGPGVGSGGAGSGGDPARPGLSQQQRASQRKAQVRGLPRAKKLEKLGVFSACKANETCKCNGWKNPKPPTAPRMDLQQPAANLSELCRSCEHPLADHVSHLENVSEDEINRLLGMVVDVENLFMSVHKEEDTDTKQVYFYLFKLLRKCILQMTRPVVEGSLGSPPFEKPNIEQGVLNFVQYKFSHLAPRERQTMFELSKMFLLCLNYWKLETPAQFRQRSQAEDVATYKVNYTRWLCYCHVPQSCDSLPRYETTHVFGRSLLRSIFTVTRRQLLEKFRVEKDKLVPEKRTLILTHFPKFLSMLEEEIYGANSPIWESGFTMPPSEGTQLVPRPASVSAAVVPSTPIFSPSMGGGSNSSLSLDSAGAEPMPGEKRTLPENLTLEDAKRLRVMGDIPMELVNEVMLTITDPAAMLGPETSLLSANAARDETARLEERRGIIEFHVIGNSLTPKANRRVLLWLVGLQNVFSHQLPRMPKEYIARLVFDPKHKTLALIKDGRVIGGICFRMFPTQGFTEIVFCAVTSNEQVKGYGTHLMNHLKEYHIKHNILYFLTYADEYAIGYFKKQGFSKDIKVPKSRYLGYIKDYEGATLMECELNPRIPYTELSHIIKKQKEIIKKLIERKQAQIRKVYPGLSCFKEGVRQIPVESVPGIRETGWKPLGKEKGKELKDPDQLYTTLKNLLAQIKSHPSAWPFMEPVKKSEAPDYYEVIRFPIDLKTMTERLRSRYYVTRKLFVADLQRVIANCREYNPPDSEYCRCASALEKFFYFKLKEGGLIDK
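qHTS, 1536-well. 20nM enzyme, pH 7.5 HEPES/EDTA/Tween-20 buffer; 15 min compound preinc., RT. Start: 75uM H3(1-25), 70uM AcCoA, 50uM ThioGlo1. Read Ex340/Em540 at t=0 (autofluorescence flag) and t=20 min.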
Each line names hits and unclear results; the compound was inactive in the other large screens. Unless noted, calls follow the shape of the dose curve; as a rule, active = well fitted curve in the direction sought with a large enough effect; inconclusive = small, poorly fitted or top-dose-only effect, or another doubt; inactive = no such curve, though single readings can be large; an effect the other way counts as inactive or inconclusive.

Cc1cc(C)nc(N2CCC(C(=O)NCc3ccccc3F)CC2)n1	none
Fc1ccc(C2N(c3ccccc3)C(=S)N3CCCN23)cc1 (configuration not stated)	KCNH2 3.1 inh -99.9, hERG WT inh -110.0
COC(=O)c1ccc([C@H]2Nc3ccc(S(=O)(=O)Nc4ccc(C)cc4)cc3[C@H]3C=CC[C@H]32)cc1	none (no result: KCNH2 3.1 inh, hERG WT inh)
Cc1sc2ncn(CC(=O)N3CCN(c4ccc(Cl)cc4)CC3)c(=O)c2c1S(=O)(=O)N1CCN(c2ncccn2)CC1	none (no result: KCNH2 3.1 inh, hERG WT inh)
O=C(NCCc1nc2ccccc2n1Cc1ccc(Cl)cc1Cl)c1ccco1	none (no result: PGK inhibitor, KCNH2 3.1 inh, hERG WT inh)
O=C(CN(Cc1ccccc1)S(=O)(=O)c1ccc(F)cc1)NCCC1=CCCCC1	GCN5L2 inh 0.794µM
O=C(Nc1ccc(F)cc1)C(=O)c1c(O)[nH]c2ccc([N+](=O)[O-])cc12	KCNH2 3.1 inh -82.4, Pin1 inhibitor inconclusive
COc1ccc(C)cc1NC(=O)CN1CCN(C/C=C/c2ccccc2)CC1	KCNH2 3.1 inh -102.3, hERG WT inh -98.0
Cc1ccc2c(CN3CCN(Cc4ccc5c(c4)OCO5)CC3)cc(=O)oc2c1C	Pin1 inhibitor inconclusive
COc1cccc2c1CCC1=CC(=O)CC[C@@]12C	none (no result: RGS4 inhibitor, PGK inhibitor, KCNH2 3.1 inh, hERG WT inh, Pin1 inhibitor)
COc1ccc(C)cc1NC(=O)Nc1ccccc1	RGS4 inhibitor inconclusive, KCNH2 3.1 inh -134.5, hERG WT inh -136.9
O=C(CCS(=O)(=O)c1cc(Br)cc2c1N(C(=O)C1CC1)CC2)NCc1ccccc1Cl	none (no result: KCNH2 3.1 inh, hERG WT inh)
CN(C)CCCN(C(=O)/C=C/c1cccs1)c1nc2c(F)cccc2s1	KCNH2 3.1 inh -116.6
COc1ccc([C@]23Cc4cc(OC)c(OC)cc4C(O2)c2c(c4ccccc4oc2=O)O3)cc1	none (no result: RGS4 inhibitor, PGK inhibitor, KCNH2 3.1 inh, hERG WT inh, Pin1 inhibitor)
O=C(OCC1OC(n2cnc3c(N(C(=O)c4ccccc4)C(=O)c4ccccc4)ncnc32)C(O)C1F)c1ccccc1 (configuration not stated)	KCNH2 3.1 inh -85.6
CCN1/C(=C\c2ccc3cc(C)ccc3[n+]2CC)Sc2cc(C)c(C)cc21	RGS4 inhibitor inconclusive, hERG WT inh -126
CCOc1ccc(CCNC(=O)c2cc3c(s2)-c2ccccc2OC3)cc1OCC	none (no result: KCNH2 3.1 inh, hERG WT inh)
COc1ccc(NC(=O)CSc2nnnn2C2CC3C=CC2C3)cc1 (configuration not stated)	hERG WT inh -80.8
N#C/C(C(=O)Nc1ccc(Cl)cc1)=C(/S)Nc1ccccc1	RGS4 inhibitor inconclusive, GCN5L2 inh 7.94µM
O=C(c1ccc(Cl)cc1)c1cn(Cc2ccccc2)c2cc3c(cc2c1=O)OCCO3	none (no result: KCNH2 3.1 inh, hERG WT inh)
O=C(NCc1ccco1)C1CCN(c2nc3ccccc3n2Cc2ccccc2F)CC1	KCNH2 3.1 inh -104.6, hERG WT inh inconclusive
O=C(Nc1ccccc1SCC1CSc2nc3ccccc3c(=O)n21)c1cccc(Cl)c1 (configuration not stated)	KCNH2 3.1 inh -83.6
Cc1cccc(CSCC(=O)N2CCN(S(=O)(=O)c3ccccc3C#N)CC2)c1	hERG WT inh -238 (no result: RGS4 inhibitor, Pin1 inhibitor, GCN5L2 inh)
Cc1ncc(C[n+]2csc(CCOC(=O)CC34CC5CC(CC(C5)C3)C4)c2C)c(N)n1	KCNH2 3.1 inh -127
Cc1cccn2cc(CNC(=O)c3ccco3)nc12	GCN5L2 inh 35.5µM
CCn1cc(C2=NC(c3ccccc3)CO2)c2ccccc21 (configuration not stated)	none
CN1CCN(c2ncc3nc(-c4ccccc4)c(=O)n(-c4ccccc4)c3n2)CC1	GCN5L2 inh 22.4µM (no result: RGS4 inhibitor, PGK inhibitor, KCNH2 3.1 inh, hERG WT inh, Pin1 inhibitor)
O=C1c2ccc(-c3ccc(F)cc3OCc3ccccc3)cc2S(=O)(=O)c2cccc(C(=O)N3CCN(c4ncc(Br)cn4)CC3)c21	none
CCC(C)Sc1ccc(-c2nc3cc(C)ccn3c2NC2CCCCC2)cc1 (configuration not stated)	none
CC1OC(Oc2c(-c3cc(O)c(O)c(O)c3)oc3cc(O)cc(O)c3c2=O)C(O)C(O)C1O (configuration not stated)	PGK inhibitor inconclusive, Pin1 inhibitor inconclusive
O=C(NCCS(=O)(=O)c1ccc(Br)cc1)c1ccc(F)cc1	hERG WT inh -251.1
C/C=C1/C2C=C(C)CC1(N)c1ccc(=O)[nH]c1C2 (configuration not stated)	none (no result: RGS4 inhibitor, PGK inhibitor, KCNH2 3.1 inh, hERG WT inh, Pin1 inhibitor)
Cc1ccc(C)c(CN2CCC(CNC(=O)Nc3ccc(Cl)cc3)CC2)c1	KCNH2 3.1 inh -88
Cc1ccc(N(C)C(=O)c2cc(S(=O)(=O)N3CCOCC3)cn2C)cc1	none (no result: KCNH2 3.1 inh, hERG WT inh)
CCOc1ccc(C(=O)NC(=S)N2CCN(c3ccc(C(F)(F)F)cc3[N+](=O)[O-])CC2)cc1	KCNH2 3.1 inh -70.4, hERG WT inh inconclusive
CC(=O)c1cccc(S(=O)(=O)NCCc2csc3nc(-c4ccc(F)cc4)nn23)c1	none (no result: KCNH2 3.1 inh, hERG WT inh)
Cc1ccc2c(CC(=O)Nc3ccc(N4CCN(C)CC4)cc3C)coc2c1	KCNH2 3.1 inh -82.8
Cc1noc(C)c1-c1cncnc1N(C)Cc1ccco1	none (no result: RGS4 inhibitor, PGK inhibitor, KCNH2 3.1 inh, hERG WT inh, Pin1 inhibitor)
CCSc1ccc2c(c1)N(CCCN1CCN(C)CC1)c1ccccc1S2	KCNH2 3.1 inh -73
O=C(c1ccccc1F)N1CCN(c2ccc([N+](=O)[O-])c3cccnc23)CC1	hERG WT inh -242.5
CCC(C(=O)N(C(C)C)C(C)C)c1ccccc1 (configuration not stated)	KCNH2 3.1 inh -146
CCOc1ccc(NC(=O)N2CCC(n3nnc4ccccc43)CC2)cc1	KCNH2 3.1 inh -82.7
Cc1cccc2c1-c1sc(C(=O)NCCCN3CCC(C)CC3)cc1CO2	KCNH2 3.1 inh -75
COc1ccc(CNC(=O)CN2C(=O)NC3(CCCc4sccc43)C2=O)cc1OC (configuration not stated)	none
Nc1nonc1OCCN1CCN(c2ccc([N+](=O)[O-])c3cccnc23)CC1	none
Cc1ccccc1-c1ccc(Nc2ccc(N3CCOCC3)cc2)nn1	KCNH2 3.1 inh -73
CCCN1CNc2c(c(=O)[nH]c(=S)n2CCc2ccccn2)C1	none (no result: PGK inhibitor, KCNH2 3.1 inh, hERG WT inh, GCN5L2 inh)
Cc1ccc(S(=O)(=O)N(CC(=O)NCCC2=CCCCC2)Cc2ccccc2)cc1	none
COc1ccc(C(CNC(=O)c2ccc(S(=O)(=O)N3CC(C)CC(C)C3)cc2)N(C)C)cc1 (configuration not stated)	hERG WT inh -83
COc1ccc(NS(=O)(=O)c2cccc(C(=O)NCC(c3ccccc3)N(C)C)c2)cc1 (configuration not stated)	none
